Sfp PPTase inh = Sfp phosphopantetheinyl transferase inhibition | Q9F4F7 | Biochemical Sfp PPTase activity, qHTS | Potency, µM, most hits filed as inhibitors | 310,000 tested, 3.5% active | AID 1490;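 also: the enzyme is Sfp with the accession as filed and its product quenches rhodamine fluorescence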
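Compounds were incubated with enzyme (final 15 nM) for 15 min at room temperature before substrate addition started the reaction. Fluorescence at 525 nm excitation, 598 nm emission was recorded immediately and after 30 minutes.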
HP1b chromo inh = inhibitors of HP1-beta chromodomain binding to methylated histone tails; Potency, µM (top dose mostly 114 µM), most hits filed as inhibitors; AlphaScreen HP1-beta / biotin-H3K9me3 peptide binding; AID 540317; P83916; 390,000 tested, 0.56% active; also: nearly all actives have a fitted effect of over 70% in size
Target sequence (P83916 whole entry, looked up): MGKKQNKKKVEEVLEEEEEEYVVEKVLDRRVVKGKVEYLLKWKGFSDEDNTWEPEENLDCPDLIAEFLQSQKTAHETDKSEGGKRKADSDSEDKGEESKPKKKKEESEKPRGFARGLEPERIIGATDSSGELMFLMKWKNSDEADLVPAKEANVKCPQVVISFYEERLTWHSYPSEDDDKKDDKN
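AlphaScreen: HP1-beta (50 nM) preformed 30 min with biotin-H3(1-18)K9me3 peptide (50 nM) in PBS pH 7.4, 0.01% Tween-20. Compound added for 30 min at RT, then streptavidin donor/nickel chelate acceptor beads (10 ug/mL) for 30 min.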
G9a inh = inhibitors of human histone lysine methyltransferase G9a; G9a H3K9 monomethylation, AlphaScreen, 2 h; Potency, µM (top dose mostly 102 µM), most hits filed as inhibitors; 350,000 tested, 8.8% active; AID 504332; also: nearly all actives have a fitted effect of over 75% in size
Target sequence (Q96KQ7 913-1193 limits assumed): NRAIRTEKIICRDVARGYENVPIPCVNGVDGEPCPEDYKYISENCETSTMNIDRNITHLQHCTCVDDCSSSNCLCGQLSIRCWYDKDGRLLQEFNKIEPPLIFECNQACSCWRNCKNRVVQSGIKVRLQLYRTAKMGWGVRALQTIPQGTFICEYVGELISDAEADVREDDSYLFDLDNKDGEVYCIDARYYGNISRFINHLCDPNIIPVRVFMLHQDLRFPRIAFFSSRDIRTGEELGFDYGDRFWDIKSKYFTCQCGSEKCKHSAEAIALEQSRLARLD
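AlphaScreen detection with an anti-monomethyl H3K9 antibody quantified product after a 2 h room-temperature reaction containing 500 nM biotinylated H3K9 peptide, 20 µM SAM and 20 nM enzyme, which had been preincubated 15 min with compound.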
JMJD2A Tudor inh = JMJD2A Tudor domain (human) inhibition. Potency, µM (top dose mostly 114 µM), actives largely listed as inhibitors. AID 504339. O75164. 390,000 tested, 4.4% active. AlphaScreen JMJD2A-Tudor / H3K4me3 peptide binding; also: nearly all actives have a fitted effect of over 50% in size
BAZ2B inh = BAZ2B (human) inhibition | Q9UIF8 | AlphaScreen BAZ2B-H3K14Ac peptide displacement | Potency, µM (top dose mostly 114 µM), usual class: inhibitors | 360,000 tested, 4.4% active | AID 504333; also: nearly all actives have a fitted effect of over 60% in size
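AlphaScreen displacement of biotin-H3(5-23)K14Ac peptide (50 nM final) from BAZ2B (50 nM final) in PBS pH 7.4, 0.01% Tween-20; complex preformed 30 min RT, then compounds (top 110 uM) 30 min RT, beads 20 min dark.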
Of the large screens only hits and unclear results are named; the others gave an inactive call. Most compounds without a hit are left out; they make up all but 12% or so of the library. Calls follow the shape of the dose curve; as a rule, active = well fitted curve in the direction sought with a large enough effect; inconclusive = small, poorly fitted or top-dose-only effect, or another doubt; inactive = no such curve, though single readings can be large; an effect the other way counts as inactive or inconclusive.

Nc1nonc1N/N=C\c1ccccc1	none
COc1ccc(N=C2SCC(c3ccc(C)cc3)=NN2CCO)cc1	G9a inh 50µM, BAZ2B inh inconclusive
COc1cccc(CN2CCN(Cc3cc4ccccc4[nH]3)CC2CCO)c1 (configuration not stated)	BAZ2B inh inconclusive
COC(=O)c1ccc(C(NC(=O)OCc2ccccc2)/C(C)=C/[C@@H](C)C(=O)NC2CCCCC2)cc1 (some centres not stated)	none (no result: HP1b chromo inh, G9a inh, JMJD2A Tudor inh, BAZ2B inh)
O=C1COc2ccc(C(=O)CSc3nnc(Cc4cccs4)n3-c3ccccc3)cc2N1	G9a inh 79.4µM
Cc1ccc2[nH]c(-c3cccc(N)c3)cc2c1	HP1b chromo inh inconclusive, G9a inh 50µM, JMJD2A Tudor inh inconclusive, BAZ2B inh 50µM
Cc1cccc(C)c1-n1c(C)cc(/C=N\Nc2ccc([N+](=O)[O-])cn2)c1C	G9a inh inconclusive, JMJD2A Tudor inh 28µM
COc1ccc(Br)cc1CNC(=O)c1nn(-c2ccc(C)cc2)c(=O)c2c1c1ccccc1n2C	none (no result: Sfp PPTase inh, BAZ2B inh)
CCOC(=O)C1(C)/C(=N/Nc2ccc(Cl)cc2)C(=O)C(=O)N1c1ccccc1 (configuration not stated)	HP1b chromo inh inconclusive, G9a inh inconclusive, JMJD2A Tudor inh 16µM, BAZ2B inh 56µM
C/C(=N/NC(=O)c1ccccn1)c1ccc(O)cc1	JMJD2A Tudor inh inconclusive, BAZ2B inh 50µM (no result: G9a inh)
CCCn1c(C)cc(/C=C(\C#N)C(=O)O)c1C	none
COC(=O)c1ccc(/C=C(\C#N)C(=O)NC(C)c2ccccc2)cc1 (configuration not stated)	Sfp PPTase inh 31.6µM, G9a inh 50.1µM
Cc1ccc(C(=O)c2no[n+]([O-])c2C(=O)c2ccc(C)cc2)cc1	Sfp PPTase inh inconclusive, G9a inh 39.8µM, BAZ2B inh inconclusive
CC[n+]1ccc(C)c2cc(S(=O)C(F)(F)F)ccc21 (configuration not stated)	G9a inh inconclusive
Cc1cc(C)c(OCC(=O)OCCNC(=O)c2cccnc2)c(C)c1	G9a inh 25.1µM, BAZ2B inh inconclusive
Cc1ccc(-c2cc(C(=O)Nc3nccs3)c3ccccc3n2)o1	Sfp PPTase inh inconclusive, G9a inh 4.5µM, JMJD2A Tudor inh inconclusive
COc1ccc(CCN(C)C(=O)c2cc(-c3ccccc3)nc3ccccc23)cc1OC	G9a inh 40µM, BAZ2B inh inconclusive
CCOC(=O)c1cc(-c2ccccc2)n(CC(=O)NC2CCC(C)CC2)c1C (configuration not stated)	none (no result: Sfp PPTase inh)
COc1ccc(OC)c(N(CC(=O)NCCSCc2ccco2)S(=O)(=O)c2ccc(OC)c(OC)c2)c1	none (no result: G9a inh)
C=C(C)C(O)/C=C/c1ccc(C)cc1 (configuration not stated)	none (no result: HP1b chromo inh, G9a inh, JMJD2A Tudor inh, BAZ2B inh)
Cc1ccc(/C=C/C(=O)OCC(=O)NC(=O)NCc2ccccc2)cc1	none (no result: Sfp PPTase inh)
CC(C)c1cccc(OCCCCN(C)C)c1	Sfp PPTase inh 79µM, HP1b chromo inh inconclusive, G9a inh 4µM, JMJD2A Tudor inh inconclusive, BAZ2B inh inconclusive
COc1ccc(S(=O)(=O)CCC(=O)N2CCN(c3ccc([N+](=O)[O-])cc3)CC2)cc1	none
Cc1ccc2nc(CSc3nc(C)ccc3C#N)[nH]c2c1	G9a inh 2.8µM, JMJD2A Tudor inh inconclusive
Nn1c(COc2cccc(Br)c2)nnc1SCC(=O)N1CCc2ccccc2C1	G9a inh 40µM
Cc1ccc(NC(=O)CN(C)C(=O)c2ccc3[nH]c4c(c3c2)CC(C)CC4)cc1 (configuration not stated)	HP1b chromo inh inconclusive, G9a inh inconclusive, JMJD2A Tudor inh 44.7µM, BAZ2B inh inconclusive (no result: Sfp PPTase inh)
O=C(COc1ccc(Br)cc1Br)NC(=S)N1CCCc2ccccc21	Sfp PPTase inh 56µM, G9a inh 8.9µM, JMJD2A Tudor inh 50µM, BAZ2B inh 50µM
CN(C)CCn1c2c(c(SCC(=O)Nc3cccc4ccccc34)nc1=O)CCCC2	G9a inh 44.7µM (no result: Sfp PPTase inh)
CN(C)c1ncc(C(=O)NCc2ccccc2Cl)cn1	none (no result: Sfp PPTase inh)
O=C(CN1C(=O)NC2(CCCC2)C1=O)c1ccc(Cl)s1	G9a inh 79.4µM (no result: Sfp PPTase inh)
CCOC(=O)c1c(-c2ccc(OC)cc2)csc1NC(=O)CCN1CCOCC1	Sfp PPTase inh 35.5µM, HP1b chromo inh inconclusive, G9a inh 3.55µM, JMJD2A Tudor inh 20µM, BAZ2B inh 22.4µM
CC(=O)c1cccc(S(=O)(=O)Nc2cccnc2)c1	G9a inh 45µM
Fc1ccc(OCCCn2ccnc2)cc1	HP1b chromo inh inconclusive, G9a inh 40µM, JMJD2A Tudor inh 45µM, BAZ2B inh inconclusive
CCOC(=O)c1c(N2C(=O)C=CC2=O)sc(C)c1C	Sfp PPTase inh 2.5µM, HP1b chromo inh inconclusive, G9a inh inconclusive, JMJD2A Tudor inh 20µM, BAZ2B inh inconclusive
O=C(COc1ccccc1C(=O)c1cnn(-c2ccccc2)c1)Nc1ccccc1	G9a inh 45µM
CCCN(CCC)C(=O)Cc1coc2ccc3ccccc3c12	G9a inh 50µM
CCn1c(SC(C)C)nnc1C1CCN(S(=O)(=O)c2ccc(OC)cc2)CC1	G9a inh inconclusive, JMJD2A Tudor inh 45µM
COc1ccc(Cl)cc1-c1n[nH]c(=S)o1	G9a inh inconclusive
CCCCOc1ccc(N=Nc2ccc(N)nc2N)cn1	HP1b chromo inh inconclusive, JMJD2A Tudor inh 35µM
C#CCCCO/N=C1/C[C@@H](O)[C@@H](O)[C@@H]2[C@H]3C(=O)N(c4ccc(F)cc4F)C(=O)[C@@H]3CC[C@@H]12	none (no result: HP1b chromo inh, G9a inh, JMJD2A Tudor inh, BAZ2B inh)
O=C(CSc1ncc(S(=O)(=O)c2ccc(Br)cc2)c(=O)[nH]1)NCc1ccccc1Cl	none (no result: Sfp PPTase inh)
Cc1onc(-c2ccccc2Cl)c1C(=O)c1ccccc1	none (no result: G9a inh)
Cc1cc(C(=O)CN2C(=O)NC3(CCCCC3)C2=O)c(C)n1-c1ccc2c(c1)OCO2	HP1b chromo inh inconclusive, JMJD2A Tudor inh 56.2µM, BAZ2B inh inconclusive
COc1ccc(C2CC(=O)c3cc(-c4nc(-c5cccc(Cl)c5)cs4)c(=O)[nH]c3C2)cc1 (configuration not stated)	none (no result: Sfp PPTase inh)
CCOC(=O)c1c(-c2ccc(F)cc2)csc1NC(=O)C1CCCO1 (configuration not stated)	Sfp PPTase inh 22.4µM, G9a inh 20µM
COc1cccc(CN2CCNC(=O)C2CC(=O)NCCN2CCCCC2=O)c1 (configuration not stated)	G9a inh inconclusive
Cn1c2c(c3cnc4cc(Cl)ccc4c31)CN(Cc1ccc(Cl)cc1)CC2	none (no result: Sfp PPTase inh, G9a inh, BAZ2B inh)
CC(=O)C1=C(O)C(=O)N(Cc2cccnc2)C1c1ccccc1 (configuration not stated)	G9a inh inconclusive
CCC(CC)c1nn2c(=O)cc(COc3ccc(NC(=O)c4ccccc4Cl)cc3)nc2s1	none (no result: Sfp PPTase inh)
CCS(=O)(=O)c1ncc(Cl)c(C(=O)Nc2c(C(=O)Nc3cccc(C)c3)oc3ccccc23)n1	G9a inh inconclusive (no result: Sfp PPTase inh)
Cc1ccc(SCC(=O)c2cc(C)c(O)c(C)c2)cc1	none
COc1ccc(C2c3cc(OC)c(OC)cc3CC(=O)N2c2ccc(C)c(F)c2)cc1 (configuration not stated)	G9a inh inconclusive, JMJD2A Tudor inh inconclusive (no result: Sfp PPTase inh)
c1ccc(C(c2nnnn2C2CCCC2)N2CCCCCC2)nc1 (configuration not stated)	Sfp PPTase inh 79µM, G9a inh 28µM, JMJD2A Tudor inh 50µM, BAZ2B inh 50µM
O=C(CSS(=O)(=O)O)N1CCN(C(=O)c2ccoc2)CC1	Sfp PPTase inh 15.8µM, G9a inh 20µM
O=C(COC(=O)c1ccc(Cl)nc1)NCCc1ccccc1	none (no result: Sfp PPTase inh, G9a inh, BAZ2B inh)
Cc1cc2c(cc1C)NC(CC(=O)Nc1ccccc1SC(F)(F)F)C(=O)N2 (configuration not stated)	none (no result: Sfp PPTase inh)
O=C(CSc1ncnc2sccc12)Nc1ccc(S(=O)(=O)N2CCOCC2)cc1	G9a inh 45µM (no result: Sfp PPTase inh)
CC(C)[C@@H](CC(=O)N[C@@H]1CCCC[C@H]1C(=O)N[C@H](CC(=O)N[C@@H](CCC(=O)O)CC(=O)O)Cc1c[nH]c2ccccc12)NC(=O)C[C@H](Cc1c[nH]c2ccccc12)NC(=O)[C@@H]1CNCC[C@H]1N	none (no result: HP1b chromo inh, G9a inh, JMJD2A Tudor inh, BAZ2B inh)
CC(=O)NC1C(=O)N(CCN2CCOCC2)c2ccc(F)cc21 (configuration not stated)	Sfp PPTase inh 71µM, G9a inh 32µM, JMJD2A Tudor inh 22µM, BAZ2B inh 10µM
Cc1ccc(C(=O)NCCc2nnc3ccc(N4CCCC4)nn23)cc1	none (no result: G9a inh)

From PubChem BioAssay
